From PubChem BioAssay AID504773 (Broad Institute, 2011)
Potency and affinity values are given separately. Activity calls are given as the source filed them.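 Rule for the calls: active = polarization signal falls with dose and the fitted half-maximal concentration is at or below ten times the sample's top valid dose; inconclusive = flat curve at 30 to 70% inhibition, or poor fit; inactive = signal rises, flat within 30%, or potency beyond limit.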

What follows are molecules tested against Golgi-associated PDZ and coiled-coil motif-containing protein (Homo sapiens) (UniProt Q9HD26) (assay: CAL PDZ peptide-binding inhibitors, dose response, biochemical, fluorescence polarization, Cerulean-tagged CAL PDZ, cherry-picks (AID 504773)). Conditions: 1 h; series mostly up to 50 µM.

outcome, inactive:
COc1ccc(Oc2nc3c(c(=O)n(C)c(=O)n3C)n2C)cc1
CN=c1scc(C)n1/N=C/c1cc(Br)c(O)c(Br)c1
CO[C@H]1O[C@H](C)[C@@H](O)C[C@H]1NC(=O)OCc1ccccc1
O=C(N/N=C/c1ccc(OCc2ccccc2)cc1)c1ccc(O)cc1
CC(O)CNCCCOc1cccc(Oc2ccccc2)c1 (stereo unspecified)
Cc1ccc(C(C)NC(=O)Cc2cccs2)c(C)c1 (stereo unspecified)
Cc1ccc(CNC2CCCCC2)s1
CC(C)CNC(=O)CN1C(=O)NC(Cc2c[nH]c3ccccc23)C1=O (stereo unspecified)
Cc1cc(C(=O)CN2CCCC2)c(C)n1-c1ccc(Cl)cc1
CC(=O)Nc1cccc(NC(=O)CSc2nnc(NC(=O)c3ccco3)s2)c1
Cc1ccc(C(=O)Nc2ccccc2)cc1S(=O)(=O)N1CCN(C)CC1
CCN(CC(=O)Nc1cc(Cl)cc(Cl)c1)CC(=O)NC1CCS(=O)(=O)C1 (stereo unspecified)
O=S(=O)(c1cccc2ccccc12)N1CCCCC1
CCN(CC)Cc1c(O)ccc2c1O/C(=C\C=C\c1ccccc1)C2=O
COc1ccc2ccn(S(=O)(=O)c3ccccc3)c2c1
CC1=C(C#N)C(=O)NC(=O)/C1=C\c1ccc(-c2cc(C)c(C)cc2[N+](=O)[O-])o1
COCC(=O)Nc1ccc2nc3n(c(=O)c2c1)CCCCC3
O=C(C=Cc1ccccc1)c1cc(Br)ccc1O
COC(=O)c1ccc(CNC(=O)COC(=O)c2cc(Cl)nc(Cl)c2)cc1
COc1ccc(NC(=O)c2cnn(-c3ccccc3)c2C)c(OC)c1
CCOC(=O)CCC(=O)Nc1ccc(S(=O)(=O)N2CCC(C)CC2)cc1
O=C(O)c1ccc(S(=O)(=O)c2ccc3c(c2)C(=O)N(c2ccccc2[N+](=O)[O-])C3=O)cc1
O=C(Nc1ccc([N+](=O)[O-])cc1)Nc1cnccn1
COc1ccc(CCn2c(=S)[nH]c3ccc(N4CCOCC4)cc3c2=O)cc1OC
O=C(CSc1nccc(=O)[nH]1)Nc1ccc(Oc2ccccc2)cc1
COc1ccc(CN2CCCC(N3CCN(c4cccc(Cl)c4)CC3)C2)cc1OC (stereo unspecified)
COCC(=O)NNC(=O)c1ccc(OC)cc1
COc1ccc(CN2CN(C3CCCC3)CSC2=S)cc1
c1ccc(C2Nc3ccccc3Oc3ccccc32)cc1 (stereo unspecified)
CN(C)CCNC(=O)COc1cccc2c1OC(C)(C)C2
O=C(COC(=O)c1cccnc1Cl)Nc1ccc2c(c1)OCO2
O=[N+]([O-])c1ccccc1/C=N/Nc1nc(N2CCCC2)nc(N2CCCC2)n1
Cc1ccc2nc(CSc3nnc(-c4ccncc4)n3C)cc(=O)n2c1
O=C(NC(=S)NCCCN1CCOCC1)c1ccc(Br)cc1
N/C(=N\OC(=O)Cc1ccccc1[N+](=O)[O-])c1cccnc1
CCCc1cc2c(cc1NC(=O)c1ccco1)OCO2
